# Source: PMC8384837, “Expanding the binding specificity for RNA recognition by a PUF domain”
# Positions count from the first letter of the chain named.
# Experiments:
# Experiment in all cases: yeast three-hybrid, YBZ-1, SC-Leu-His + 0.5 mM 3-AT, 4 days
# Conditions in all cases: tags: N-Gal4 AD-HA kept; label: inside an RPR1-promoter hybrid RNA with tandem MS2 sites; ssRNA
# PUM1 PUF domain R4-CRV = PUM1 PUF domain R4-CRV (Homo sapiens, UniProt Q14671 828-1176, N971C;H972R;Q975V)
# Summary of the method: (§1)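 Sequencing with Illumina followed PCR amplification of the repeat regions from transformants grown four days on SC-Leu (input) or SC-Leu-His + 0.5 mM 3-AT (selection). The transformants were strain YBZ-1 with a LexA–MS2 coat fusion and a HIS3 reporter, carrying Pumilio-1 PUF domain libraries and matching RNA elements. The interaction score is the log change in variant frequency from input to selection, computed in log2 with a pseudocount of 1 for absent variants.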
# PUM1 PUF domain R4-DYL = PUM1 PUF domain R4-DYL (Homo sapiens, UniProt Q14671 828-1176, N971D;H972Y;Q975L)
# Summary of the method: as §1
# PUM1 PUF domain R8-KFT = PUM1 PUF domain R8-KFT (Homo sapiens, UniProt Q14671 828-1176, N1122K;Y1123F;Q1126T)
# Summary of the method: as §1
# PUM1 PUF domain R6-FYA = target: T1, PUM1 PUF domain R6-FYA (Homo sapiens, UniProt Q14671 828-1176, N1043F;Q1047A)
# T1 sequence: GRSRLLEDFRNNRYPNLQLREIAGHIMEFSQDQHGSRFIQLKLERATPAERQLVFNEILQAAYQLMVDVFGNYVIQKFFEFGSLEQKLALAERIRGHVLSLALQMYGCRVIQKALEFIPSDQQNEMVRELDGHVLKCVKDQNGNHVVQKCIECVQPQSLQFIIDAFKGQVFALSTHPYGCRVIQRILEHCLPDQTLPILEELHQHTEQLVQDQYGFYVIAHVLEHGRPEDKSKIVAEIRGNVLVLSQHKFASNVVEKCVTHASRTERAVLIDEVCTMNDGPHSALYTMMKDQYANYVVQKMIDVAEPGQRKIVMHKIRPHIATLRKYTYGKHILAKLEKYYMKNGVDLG
# Summary of the method: as §1
# PUM1 PUF domain R3-GHH = PUM1 PUF domain R3-GHH (Homo sapiens, UniProt Q14671 828-1176, C935G;R936H;Q939H)
# Summary of the method: as §1
# PUM1 PUF domain R5-GWL = PUM1 PUF domain R5-GWL (Homo sapiens, UniProt Q14671 828-1176, C1007G;R1008W;Q1011L)
# Summary of the method: as §1
# PUM1 PUF domain R6-LFT = target: T2, PUM1 PUF domain R6-LFT (Homo sapiens, UniProt Q14671 828-1176, N1043L;Y1044F;Q1047T)
# T2 sequence: T1 sequence with F216L, Y217F, A220T
# Summary of the method: as §1
# PUM1 PUF domain R5-DHS = PUM1 PUF domain R5-DHS (Homo sapiens, UniProt Q14671 828-1176, C1007D;R1008H;Q1011S)
# Summary of the method: as §1
# PUM1 PUF domain R3-RIC = PUM1 PUF domain R3-RIC (Homo sapiens, UniProt Q14671 828-1176, C935R;R936I;Q939C)
# Summary of the method: as §1
# PUM1 PUF domain R5-DME = PUM1 PUF domain R5-DME (Homo sapiens, UniProt Q14671 828-1176, C1007D;R1008M;Q1011E)
# Summary of the method: as §1
# Chain of PUM1 PUF domain R5-GWL (Q14671 828-1176 C1007G/R1008W/Q1011L): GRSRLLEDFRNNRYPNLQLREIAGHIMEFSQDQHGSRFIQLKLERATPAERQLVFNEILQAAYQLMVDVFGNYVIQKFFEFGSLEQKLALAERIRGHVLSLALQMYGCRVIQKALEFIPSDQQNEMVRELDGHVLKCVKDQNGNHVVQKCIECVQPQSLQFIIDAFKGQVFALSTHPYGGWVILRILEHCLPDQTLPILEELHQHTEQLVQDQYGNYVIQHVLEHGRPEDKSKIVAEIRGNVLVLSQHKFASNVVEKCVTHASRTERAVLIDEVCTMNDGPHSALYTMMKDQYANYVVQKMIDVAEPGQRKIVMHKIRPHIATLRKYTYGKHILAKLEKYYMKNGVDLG
sequence,measurement,setting,value
GGCUAGAACUAGUGGAUCCCCCGGCGCCCGGCGGCUCGAGCCCGGGUAAGUGUAAAUAGUCUGCAUGCCGCCGGGCGCCAUGCCUGCAGGUCGACUCUAGAAAACAUG,binding signal,PUM1 PUF domain R4-CRV,2.54 log2 enrichment (interaction score)
same,binding signal,PUM1 PUF domain R4-DYL,6.7 log2 enrichment (interaction score)
same,binding signal,PUM1 PUF domain R8-KFT,4.46 log2 enrichment (interaction score)
same,binding signal,PUM1 PUF domain R6-FYA,4.17 log2 enrichment (interaction score)
same,binding signal,PUM1 PUF domain R3-GHH,3.86 log2 enrichment (interaction score)
same,binding signal,PUM1 PUF domain R5-GWL,2.66 log2 enrichment (interaction score)
GGCUAGAACUAGUGGAUCCCCCGGCGCCCGGCGGCUCGAGCCCGGGUAAGUGAAAAUAGUCUGCAUGCCGCCGGGCGCCAUGCCUGCAGGUCGACUCUAGAAAACAUG,binding signal,PUM1 PUF domain R6-LFT,6.33 log2 enrichment (interaction score)
GGCUAGAACUAGUGGAUCCCCCGGCGCCCGGCGGCUCGAGCCCGGGUAAGUGUUAAUAGUCUGCAUGCCGCCGGGCGCCAUGCCUGCAGGUCGACUCUAGAAAACAUG,binding signal,PUM1 PUF domain R5-DHS,4.63 log2 enrichment (interaction score)
same,binding signal,PUM1 PUF domain R5-GWL,3.36 log2 enrichment (interaction score)
GGCUAGAACUAGUGGAUCCCCCGGCGCCCGGCGGCUCGAGCCCGGGUAAGUGUAAUUAGUCUGCAUGCCGCCGGGCGCCAUGCCUGCAGGUCGACUCUAGAAAACAUG,binding signal,PUM1 PUF domain R3-RIC,3.78 log2 enrichment (interaction score)
GGCUAGAACUAGUGGAUCCCCCGGCGCCCGGCGGCUCGAGCCCGGGUAAGUGUGAAUAGUCUGCAUGCCGCCGGGCGCCAUGCCUGCAGGUCGACUCUAGAAAACAUG,binding signal,PUM1 PUF domain R5-DME,2.8 log2 enrichment (interaction score)
same,binding signal,PUM1 PUF domain R5-GWL,3.27 log2 enrichment (interaction score)
